Laboratory results taken from PubChem BioAssay (Tox21).
Inconclusive results are not listed. Active and inactive are the calls of the source. Unless noted, the call rests on the fitted dose curve; in most records, active means well fitted curve in the direction sought with a large enough effect in the repeat runs; inconclusive means weak or mixed curves; inactive means no such curve, though single readings can be large; an effect the other way counts as inactive or inconclusive.

Tests used:
[1] = qHTS assay to identify small molecule antagonists of the estrogen receptor alpha (ER-alpha) signaling pathway using the BG1 cell line in the presence of 0.1 nM 17-beta-estradiol - cell viability counter screen (AID 1259241); further: nearly all actives have a fitted effect of over 40% in size
Summary of the method: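 VM7Luc4E2 cells (endogenous full-length ER-alpha, 4xERE-luciferase), cultured 5 days in charcoal-stripped serum, exposed to compounds with 0.1 nM 17beta-estradiol (final) for 22 hr at 37C. Viability read in same wells as live-cell protease fluorescence after 30 min.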

[2] = qHTS assay to identify small molecule antagonists of the androgen receptor (AR) signaling pathway using the MDA cell line in the presence of 0.5 nM R1881 - cell viability counter screen (AID 1259242); further: nearly all actives have a fitted effect of over 45% in size
Summary of the method: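 Steps: plate MDA-kb2 cells, rest 5 hr at 37C without CO2; pin in compounds in DMSO; add R1881 to 0.5 nM final; incubate 16 hr; add CellTiter-Fluor, 30 min; read fluorescence.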

[3] = target: Estrogen receptor (Homo sapiens) (UniProt P03372); test: qHTS assay to identify small molecule antagonists of the estrogen receptor alpha (ER-alpha) signaling pathway using the BG1 cell line in the presence of 0.1 nM 17-beta-estradiol (AID 1259244); further: nearly all actives have a fitted effect of over 50% in size
Estrogen receptor (Homo sapiens), sequence (P03372 whole entry, looked up): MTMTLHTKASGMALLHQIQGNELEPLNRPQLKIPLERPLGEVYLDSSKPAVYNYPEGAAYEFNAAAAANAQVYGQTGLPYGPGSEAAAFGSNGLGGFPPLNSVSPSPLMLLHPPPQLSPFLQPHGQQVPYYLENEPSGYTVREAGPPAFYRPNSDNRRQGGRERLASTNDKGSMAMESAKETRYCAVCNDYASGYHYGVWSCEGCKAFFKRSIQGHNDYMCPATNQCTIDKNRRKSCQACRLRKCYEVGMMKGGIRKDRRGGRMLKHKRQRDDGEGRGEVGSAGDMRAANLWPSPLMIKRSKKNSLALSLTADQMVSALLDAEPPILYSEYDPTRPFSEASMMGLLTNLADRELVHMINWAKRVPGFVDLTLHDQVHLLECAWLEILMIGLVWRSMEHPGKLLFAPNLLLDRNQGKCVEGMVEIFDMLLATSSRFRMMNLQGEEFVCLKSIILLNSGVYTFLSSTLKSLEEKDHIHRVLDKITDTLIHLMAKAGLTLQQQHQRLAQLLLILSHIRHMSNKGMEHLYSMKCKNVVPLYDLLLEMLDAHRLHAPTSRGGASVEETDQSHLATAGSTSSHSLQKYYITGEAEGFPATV
Summary of the method: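 Antagonist mode: compounds in DMSO are pinned onto VM7Luc4E2 reporter cells, 0.1 nM final 17beta-estradiol is added, and after 22 h at 37C luciferase luminescence is measured with ONE-Glo.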

[4] = qHTS assay to identify small molecule HDAC inhibitors (AID 1259364);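 further: wild-type HCT-116 cells with endogenous class I/II HDAC activity; top concentration of the series differs between compounds; nearly all actives have a fitted effect of over 45% in size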
Summary of the method: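 Cells (HCT-116, wild type) are seeded at 1,500 per well, incubated overnight, treated with compound in DMSO for 2 hr, then developed with HDAC-Glo I/II reagent for 30 min at room temperature.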

[5] = qHTS assay to identify small molecule HDAC inhibitors - cell viability counter screen (AID 1259365); further: series mostly up to about 92 µM; nearly all actives have a fitted effect of over 50% in size
Summary of the method: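 Wild-type HCT-116 cells, 1,500/well, cultured overnight, then compound-treated 2 h at 37 C. Viability measured as ATP luminescence with CellTiter-Glo after 30 min at room temperature.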

[6] = qHTS assay to identify small molecule agonists of the sonic hedgehog signaling (Shh) pathway - cell viability counter screen (AID 1259366); further: nearly all actives have a fitted effect of over 50% in size; further: potency means the concentration at half of the fitted maximal effect
Summary of the method: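 NIH/3T3-derived Gli1-Luc reporter cells, 2,000 per well, received compound after 4 h and were treated about 23 h at 37C. Viability measured in the same wells by CellTiter-Fluor fluorescence after 1 h.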

[7] = qHTS assay to identify small molecule antagonists of the sonic hedgehog signaling (Shh) pathway - cell viability counter screen (AID 1259367); further: nearly all actives have a fitted effect of over 55% in size; further: potency means the concentration at half of the fitted maximal effect
Summary of the method: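 Cytotoxicity was assessed in parallel with Shh reporter activity by measuring live-cell protease fluorescence (CellTiter-Fluor) in NIH/3T3 cells stably carrying Gli1-Luc, treated with compound under conditioned medium stimulation for 23 hr plus 1 hr reagent incubation.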

[8] = qHTS assay to identify small molecule agonists of the sonic hedgehog signaling (Shh) pathway (AID 1259368; calls by dose curve;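 further: NIH/3T3-derived 3T3Gli1-Luc cells carrying a stable Gli1-driven firefly luciferase reporter; series mostly up to about 92 µM; nearly all actives have a fitted effect of over 15% in size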)
Summary of the method: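 Cells of a mouse NIH/3T3 clone stably expressing luciferase under the Gli1 transcriptional response element are exposed to test chemicals for 24 hr at 37 C. Pathway activation is detected as a rise in luminescence.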

[9] = qHTS assay to identify small molecule antagonists of the sonic hedgehog signaling (Shh) pathway (AID 1259369; calls by dose curve; further: nearly all actives have a fitted effect of over 45% in size; further: potency means the concentration at half of the fitted maximal effect)
Summary of the method: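 Cells are plated and held 4hr at 37 C, compounds (DMSO) are pinned in, conditioned medium is added to stimulate the pathway, and after 24hr luciferase reagent is added for 30min before luminescence is read.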

[10] = target: Estrogen receptor beta (Homo sapiens) (UniProt Q92731); test: qHTS assay to identify small molecule antagonists of the estrogen receptor beta (ER-beta) signaling pathway (AID 1259378; active means well fitted inhibition curve with a large enough effect in the signal ratio in the repeat runs, not every such curve was filed as active; the % refers to the signal ratio)
Estrogen receptor beta (Homo sapiens), sequence (Q92731 whole entry, looked up): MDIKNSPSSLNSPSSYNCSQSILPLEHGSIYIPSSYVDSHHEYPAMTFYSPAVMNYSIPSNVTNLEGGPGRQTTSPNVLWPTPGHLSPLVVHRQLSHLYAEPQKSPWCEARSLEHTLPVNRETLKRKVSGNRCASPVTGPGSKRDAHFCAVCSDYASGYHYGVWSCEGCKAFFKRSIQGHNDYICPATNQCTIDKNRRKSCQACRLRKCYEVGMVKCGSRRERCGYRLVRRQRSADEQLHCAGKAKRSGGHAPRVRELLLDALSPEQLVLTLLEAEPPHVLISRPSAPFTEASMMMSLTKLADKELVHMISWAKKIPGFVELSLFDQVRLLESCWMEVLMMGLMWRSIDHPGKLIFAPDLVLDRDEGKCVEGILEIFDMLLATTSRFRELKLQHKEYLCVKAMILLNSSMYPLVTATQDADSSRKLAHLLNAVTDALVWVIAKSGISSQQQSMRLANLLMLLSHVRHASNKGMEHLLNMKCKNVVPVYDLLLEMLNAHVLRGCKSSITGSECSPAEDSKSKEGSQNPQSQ
Summary of the method: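 ER-beta-UAS-bla HEK293T (GripTite) cells in 2% charcoal-stripped FBS medium were preincubated 6 hr at 37C, dosed with compound, then stimulated with 1 nM E2 (final) for 16 hr; beta-lactamase reporter read by B/G FRET fluorescence after 2 hr substrate loading.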

[11] = qHTS assay to identify small molecule agonists of the androgen receptor (AR) signaling pathway in the presence of an antagonist - cell viability counter screen (AID 1259379); further: nearly all actives have a fitted effect of over 25% in size; further: potency means the concentration at half of the fitted maximal effect;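 on activity change, negative = cytotoxicity: MDA-kb2 human breast cancer cells carrying an MMTV luciferase reporter; series mostly up to about 92 µM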
Summary of the method: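 Cytotoxicity is assessed by CellTiter-Fluor in MDA-kb2 cells carrying an MMTV-driven luciferase reporter. Cells receive 3.0uM nilutamide plus compounds at 15 concentrations and incubate 16 hr at 37C without CO2 before fluorescence reading.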

[12] = qHTS assay to identify small molecule agonists of the estrogen receptor beta (ER-beta) signaling pathway - cell viability counter screen (AID 1259380); further: nearly all actives have a fitted effect of over 30% in size; further: potency means the concentration at half of the fitted maximal effect
Summary of the method: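 Cytotoxicity is measured in parallel with the reporter screen: after 16 hr compound exposure at 37C and a 2 hr LiveBLAzer step, CellTiter-Glo is added to the same ER-beta-UAS-bla HEK293T wells and luminescence read after 30 min.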

[13] = target: Androgen receptor (Homo sapiens) (UniProt P10275); test: qHTS assay to identify small molecule agonists of the androgen receptor (AR) signaling pathway in the presence of an antagonist (AID 1259381; calls by dose curve; further: nearly all actives have a fitted effect of over 15% in size)
Androgen receptor (Homo sapiens), sequence (P10275 whole entry, looked up): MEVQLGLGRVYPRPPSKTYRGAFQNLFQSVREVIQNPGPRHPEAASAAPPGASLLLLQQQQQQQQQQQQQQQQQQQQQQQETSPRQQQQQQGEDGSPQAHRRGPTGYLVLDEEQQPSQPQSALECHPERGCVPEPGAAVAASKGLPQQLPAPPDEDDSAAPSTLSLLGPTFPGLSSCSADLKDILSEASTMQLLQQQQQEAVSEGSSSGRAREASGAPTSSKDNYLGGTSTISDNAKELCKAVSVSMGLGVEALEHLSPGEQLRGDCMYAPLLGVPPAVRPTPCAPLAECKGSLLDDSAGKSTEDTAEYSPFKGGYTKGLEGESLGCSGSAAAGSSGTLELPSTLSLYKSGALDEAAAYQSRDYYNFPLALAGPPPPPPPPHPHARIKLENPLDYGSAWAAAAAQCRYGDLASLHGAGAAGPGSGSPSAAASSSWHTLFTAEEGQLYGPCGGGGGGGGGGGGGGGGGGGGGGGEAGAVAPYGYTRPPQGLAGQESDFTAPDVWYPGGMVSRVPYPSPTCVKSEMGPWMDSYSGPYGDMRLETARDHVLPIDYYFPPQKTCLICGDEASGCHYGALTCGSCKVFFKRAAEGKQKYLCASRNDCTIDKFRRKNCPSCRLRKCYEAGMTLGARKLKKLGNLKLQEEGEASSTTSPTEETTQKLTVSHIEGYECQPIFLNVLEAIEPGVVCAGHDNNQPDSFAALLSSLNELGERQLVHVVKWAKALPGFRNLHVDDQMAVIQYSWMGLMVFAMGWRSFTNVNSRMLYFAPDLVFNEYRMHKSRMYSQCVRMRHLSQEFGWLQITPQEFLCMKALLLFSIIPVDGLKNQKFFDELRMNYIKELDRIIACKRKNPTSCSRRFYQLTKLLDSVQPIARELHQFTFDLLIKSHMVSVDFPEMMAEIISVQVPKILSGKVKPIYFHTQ
Summary of the method: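 Agonist-mode confirmation screen: human MDA-kb2 cells stably expressing luciferase under an MMTV promoter bearing AR and GR response elements, co-treated with 3.0uM nilutamide (final). Luminescence measured after 16hr compound incubation.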

[14] = qHTS assay to identify small molecule antagonists of the estrogen receptor beta (ER-beta) signaling pathway - cell viability counter screen (AID 1259382); further: series mostly up to about 92 µM; nearly all actives have a fitted effect of over 55% in size
Summary of the method: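 Cytotoxicity counter screen multiplexed with the beta-lactamase antagonist assay: GripTite HEK293T ER-beta-bla cells were treated 16 hr with test chemicals in the presence of 1nM 17-beta-estradiol, and viability was measured by CellTiter-Glo.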

[15] = target: Estrogen receptor (Homo sapiens) (UniProt P03372); test: qHTS assay to identify small molecule agonists of the estrogen receptor alpha (ER-alpha) signaling pathway in the presence of an antagonist (AID 1259383; calls by dose curve; further: top concentration of the series differs between compounds; nearly all actives have a fitted effect of over 15% in size)
Summary of the method: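 Agonist-mode confirmation in the presence of the ER antagonist ICI-182,780 at 10.0nM final. Breast-derived VM7Luc4E2 reporter cells were exposed to compounds for 22hr, and ERE-driven luciferase was quantified by luminescence.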

[16] = qHTS assay to identify small molecule agonists or antagonists of the thyroid stimulating hormone receptor (TSHR) signaling pathway - wild type cell line counter screen (AID 1259384; calls by dose curve)
Summary of the method: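 Wild-type HEK293 cells were plated 18 h at 37 C/5% CO2, pin-dosed with compound plus Ro20-1724 medium, held 30 min at room temperature, then given cAMP-d2 and anti-cAMP-cryptate; fluorescence was read after 1 h. Fifteen concentrations, triplicate.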

[17] = target: Estrogen receptor beta (Homo sapiens) (UniProt Q92731); test: qHTS assay to identify small molecule agonists of the estrogen receptor beta (ER-beta) signaling pathway (AID 1259377; active means well fitted activation curve with a large enough effect in the signal ratio in the repeat runs, not every such curve was filed as active; the % refers to the signal ratio)
Summary of the method: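 ER-beta-UAS-bla HEK293T cells in medium with 2% charcoal-stripped FBS were exposed to compounds for 16 h at 37C. Beta-lactamase reporter activity was read as fluorescence after 2 h with LiveBLAzer B/G FRET substrate at room temperature.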

[18] = qHTS assay to identify small molecule phospholipidosis (PLD) inducers (AID 1259344; active means well fitted curve in the direction sought with a large enough effect; an effect the other way counts as inactive or inconclusive)
Summary of the method: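 Cells (HepG2, 900 per well) attach for 4 h, receive LipidTOX Red and compound together, incubate 24 h at 37 C, are fixed 30 min with paraformaldehyde/Hoechst, then imaged at one site per well.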
On the % scale 0 is the no-effect control and ±100 the full control effect.

CCN(CC)c1cccc(O)c1
inactive: Potency [1] | Potency [2] | Potency [3] | Potency [4] | Potency [5] | Potency [6] | Potency [7] | Potency [8] | Potency [9] | Potency [10] | Potency [11] | Potency [12] | Potency [13] | Potency [14] | Potency [15] | Potency [16]

CC1=CC[C@@H]2C[C@H]1C2(C)C
inactive: activity change, negative = cytotoxicity [1] 3.19% [at 19 µM] | activity change, negative = inhibition [3] 11.8% [at 19 µM] | activity change, negative = inhibition [4] 0.0628% [at 19 µM] | activity change, negative = cytotoxicity [5] -0.126% [at 19 µM] | activity change [8] 0.102% [at 18.9 µM, hits give high values] | activation [17] -1.23% [at 19 µM] | activity change, negative = cytotoxicity [11] 0.221% [at 19 µM] | activity change, negative = cytotoxicity [12] 5.66% [at 19 µM] | activity change, negative = cytotoxicity [14] 4.03% [at 19 µM] | activation [15] -0.899% [at 19 µM] | cAMP activity change [16] -1.96% [at 18.9 µM, hits give high values]

O=[N+]([O-])C1(Br)COCOC1
inactive: Potency [1] | Potency [3] | Potency [4] | Potency [5] | Potency [8] | Potency [17] | Potency [10] | Potency [11] | Potency [14] | Potency [15] | Potency [16]
active: Potency [9] 43.3 µM

CNCc1ccc(NC(=O)c2c[nH]c3c2C(=O)CCC3)cc1
inactive: Potency [1] | Potency [2] | Potency [4] | Potency [5] | Potency [6] | Potency [8] | Potency [17] | Potency [10] | Potency [11] | Potency [16]

O=C1[C@@H]2[C@H]3CC[C@H](C3)[C@@H]2C(=O)N1CCCCN1CCN(c2ncccn2)CC1
inactive: Potency [1] | Potency [2] | Potency [3] | Potency [18] | Potency [4] | Potency [5] | Potency [6] | Potency [7] | Potency [8] | Potency [9] | Potency [11] | Potency [12] | Potency [14] | Potency [15] | Potency [16]

Nc1c(Cl)cc(Cl)cc1[N+](=O)[O-]
inactive: Potency [1] | Potency [2] | Potency [3] | Potency [4] | Potency [5] | Potency [6] | Potency [7] | Potency [8] | Potency [10] | Potency [11] | Potency [12] | Potency [13] | Potency [14] | Potency [15] | Potency [16]

COc1ccc(N)c([N+](=O)[O-])c1
inactive: Potency [1] | Potency [2] | Potency [5] | Potency [6] | Potency [8] | Potency [9] | Potency [17] | Potency [10] | Potency [12] | Potency [14] | Potency [16]

CN1CCCN(C(c2ccccc2)c2ccc(Cl)cc2)CC1 (configuration not stated)
active: Potency [6] 15 µM | Potency [7] 13.3 µM | Potency [9] 5.96 µM | Potency [11] 26.6 µM | Potency [12] 13.3 µM
inactive: Potency [3] | Potency [4] | Potency [5] | Potency [8] | Potency [13] | Potency [15] | Potency [16]

O=C(O)CCS
inactive: Potency [1] | Potency [3] | Potency [4] | Potency [5] | Potency [6] | Potency [8] | Potency [9] | Potency [11] | Potency [12] | Potency [14] | Potency [15] | Potency [16]

CCOCCC(=O)OCC
inactive: Potency [1] | Potency [2] | Potency [3] | Potency [4] | Potency [5] | Potency [6] | Potency [7] | Potency [8] | Potency [9] | Potency [11] | Potency [12] | Potency [14] | Potency [15]
